This passage reports growth results from PubChem BioAssay (NCI).

The panel holds about 83,000 compounds, 20% with a hit somewhere; the sample as a whole holds those more often.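 For each line, cells grew in 96-well plates with the test compound present at a single concentration for 48 hours.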 A number with no mark means an inactive call. Calls of active or inactive are those of the source. How the source made its calls: active means growth percent below 10; inactive means the rest.

Among the test systems are T-47D breast; BT-549 breast; MDA-MB-435 melanoma; SW-620 colon; MCF7 breast; HCT-116 colon; HCC-2998 colon; KM12 colon.
Holding throughout (assay): NCI-60 one-dose screen, 48 h (100 = growth as untreated, 0 = no growth, -100 = all killed)
Common to all, as to conditions: 10 µM unless noted

Consider `C=C1C(=O)O[C@H]2[C@H]1CC/C(COC(=O)/C=C\C(=O)NCc1ccc(Cn3c(=O)sn(CCCl)c3=O)cc1)=C\CC[C@@]1(C)O[C@@H]21`, for which the growth is 84.7% in the test with T-47D breast; 85.5% in the test on BT-549 breast; 65.8% in the test on MDA-MB-435 melanoma; 31.2% in the test with SW-620 colon; 61.8% with MCF7 breast; 68.7% in the test on HCT-116 colon. Also, the growth with HCC-2998 colon was 117%; with KM12 colon, 97.1%.
For `c1nc2ccc(-c3cc4ccc5[nH]ncc5c4c4c3CCCC4)cc2[nH]1`, the growth was 60.3% in the test with T-47D breast; 34.1% in the test on BT-549 breast; 21.2% in the test with MDA-MB-435 melanoma; 39.4% with SW-620 colon; 59% in the test with MCF7 breast; 7.07% (active) in the test with HCT-116 colon. The growth in the test on HCC-2998 colon is 75.5%; in the test with KM12 colon, 30.8%.
Consider `N#Cc1nc(-c2ccccc2)oc1S(=O)(=O)N1CCN(c2ccc(F)cc2)CC1`, for which the growth in the test on T-47D breast is 55.8%; with BT-549 breast, 59.7%; in the test on MDA-MB-435 melanoma, 67.5%; with SW-620 colon, 32.9%; with MCF7 breast it was 38.5%; with HCT-116 colon it was 52.8%. Moreover, the growth with HCC-2998 colon was 94%; with KM12 colon it was 81.9%.
With `O=c1cc(-c2ccccc2)[nH]c2ncc(-c3ccc(F)cc3)n12`, the growth was 74.3% in the test on T-47D breast; 64.1% in the test with BT-549 breast; -12% (active) in the test with MDA-MB-435 melanoma; 40.3% in the test with SW-620 colon; 57.8% in the test with MCF7 breast; 51.3% in the test with HCT-116 colon. Also, the growth with HCC-2998 colon is 75.6%; in the test with KM12 colon, 44.4%.
With `Cc1ccc2c(-n3nc(C#N)c(C#N)c3N)cc(=O)[nH]c2c1`, the growth is 77% with T-47D breast; 86.9% in the test with BT-549 breast; 107% in the test with MDA-MB-435 melanoma; 99.3% in the test with SW-620 colon; 85.1% in the test on MCF7 breast; 76% with HCT-116 colon. In addition, the growth with HCC-2998 colon was 139%; in the test on KM12 colon it was 94.8%.
As to `O=C(CCl)NNc1nccc(Nc2ccc(S(=O)(=O)Nc3ccncc3)cc2)n1`, the growth in the test on T-47D breast was 15.9%; in the test on BT-549 breast it was 25.6%; in the test with MDA-MB-435 melanoma it was 41.3%; in the test on SW-620 colon, 28.5%; in the test on MCF7 breast, 22.3%; with HCT-116 colon it was 10.7%. Further, the growth in the test on HCC-2998 colon was 95.3%; in the test with KM12 colon it was 62%.
For `O=C1c2ccccc2C(=O)c2c1cc1c(c2[N+](=O)[O-])OCO1`, the growth with T-47D breast was 4.66% (active); in the test on BT-549 breast it was 15.8%; in the test with MDA-MB-435 melanoma, 56.3%; in the test with SW-620 colon it was 7.14% (active); in the test with MCF7 breast it was 3.53% (active); with HCT-116 colon, 1.94% (active). Also, the growth in the test on HCC-2998 colon is -46.4% (active); in the test on KM12 colon it was 0.869% (active).
For the compound `CCN(CC)c1ccc(CNc2cc(C)nc3ccccc23)cc1`, the growth with T-47D breast was 39%; with BT-549 breast it was 71.6%; with MDA-MB-435 melanoma, 65.7%; with SW-620 colon, 76.9%; in the test on MCF7 breast, 39.2%; in the test with HCT-116 colon, 52.1%. For the same compound, the growth with HCC-2998 colon was 42.1%; in the test with KM12 colon it was 71.9%.
`O=C(Nc1ccccc1O)c1ccc(CNC(=O)c2ccsc2Nc2ccnc(C(F)(F)F)c2)cc1`: the growth in the test with T-47D breast is 25%; with BT-549 breast, 51.7%; in the test with MDA-MB-435 melanoma, 14.9%; in the test with SW-620 colon it was 19.1%; in the test on MCF7 breast it was 24.5%; in the test on HCT-116 colon, 15.9%. Further, the growth in the test with HCC-2998 colon was 44.5%; with KM12 colon it was 30%.
`O=S1(=O)C=C(c2ccccc2)C(c2ccccc2)=C1`: the growth was -63.4% (active) in the test with T-47D breast; 79.6% in the test with BT-549 breast; 25.4% in the test on MDA-MB-435 melanoma; -82.9% (active) in the test on SW-620 colon; 6.2% (active) in the test with MCF7 breast; -74.8% (active) in the test with HCT-116 colon. The growth in the test with HCC-2998 colon is 15.5%; in the test with KM12 colon, 16.5%.
As for `Cc1ccc(CNc2ccc3nc(CCC(C)C)[nH]c3c2)cc1`, the growth was 84.4% in the test with T-47D breast; 93.4% in the test with BT-549 breast; 97.2% in the test with MDA-MB-435 melanoma; 91.9% in the test on SW-620 colon; 89.2% with MCF7 breast; 80.4% in the test on HCT-116 colon. For the same compound, the values for the growth in the test on HCC-2998 colon and with KM12 colon were 111% and 96.2%, respectively.
In the case of `CS(=O)(=O)c1ccc(NC(=O)c2ccccc2)nc1`, the growth with T-47D breast is 98.9%; in the test on BT-549 breast it was 105%; in the test on MDA-MB-435 melanoma, 111%; with SW-620 colon it was 100%; in the test on MCF7 breast, 101%; in the test with HCT-116 colon, 95.3%. The growth in the test with HCC-2998 colon and with KM12 colon was 107% each time.
`CC1(C)CC[C@]23CC[C@]4(C)[C@H](CC[C@@H]5[C@@]6(C)C/C(=C/c7ccncc7)C(=O)C(C)(C)[C@@H]6CC[C@]54C)[C@H]2[C@H]1OC3`: the growth is 41.5% in the test with T-47D breast; 99.3% in the test on BT-549 breast; 66.6% with MDA-MB-435 melanoma; 61.3% in the test with SW-620 colon; 55.3% in the test with MCF7 breast; 50% in the test with HCT-116 colon. The growth in the test on HCC-2998 colon was 93%; in the test with KM12 colon, 68.4%.
For `CC/C=C\CCC/C=C1/C(=O)C=C[C@@H]1C/C=C\CCCC(=O)OC`, the growth is 34.4% in the test with T-47D breast; -25% (active) in the test with BT-549 breast; -22.3% (active) in the test on MDA-MB-435 melanoma; 3.05% (active) with SW-620 colon; 17% in the test on MCF7 breast; -52.4% (active) with HCT-116 colon. The growth was 8.12% (active) in the test with HCC-2998 colon and -20.6% (active) in the test on KM12 colon.
Regarding `COc1ccc(-c2nc3c(N)c(CO)cnc3s2)cc1`, the growth is 89.2% with T-47D breast; 104% with BT-549 breast; 92.9% with MDA-MB-435 melanoma; 94.1% in the test on SW-620 colon; 91% in the test on MCF7 breast; 101% in the test on HCT-116 colon. Besides, the growth is 85.8% with HCC-2998 colon and 88.4% with KM12 colon.
For the compound `O=C(O)c1cn(C2CC2)c2cc(N3CCN(C(=O)Nc4nc(-c5ccc(Br)cc5)cs4)CC3)c(F)cc2c1=O`, the growth is 27.3% with T-47D breast; 1.15% (active) with BT-549 breast; 9.05% (active) with MDA-MB-435 melanoma; 21.6% in the test on SW-620 colon; 5.12% (active) in the test with MCF7 breast; 18.5% with HCT-116 colon. In addition, the figures for the growth in the test on HCC-2998 colon and with KM12 colon were 35.4% and 11.1%, respectively.
